Target: SASH1
Test: pooled miR-30 sensor sort-seq; sequence = guide strand
Conditions: shRNA
Also: reference of the scale not given here.

Point of comparison: TAATGTACAATAACTCTTGAGT, sensor-assay potency score (higher = more potent) -0.698. Against it:
- TTGAGCTTGAGTGAGTCTGTGT — higher, 0.495
- TAGCTTTCCGAGTCTTGCCGTT — higher, -0.384
- TTCAGGTACAATCTGAGGGGGC — higher, -0.224
- TAACCTCTTAAACTTCACCGAC — higher, -0.612
- TAACTCTTGAGTCTGTTACTTT — higher, -0.488
- TAGATGAACTTGAACGTGCCGA — higher, 0.105
- TTGACCATCATCATTAGCTGAA — higher, 0.388
- TTTTAGGTTAATCCGATCCAGG — lower, -1.32
- TAGTTGTCAATTTCTGAGGTTC — higher, -0.0207
- TATTTTTTAGACATTCTCTTTC — higher, -0.235

Target: SASH3
Test: as above
Conditions: shRNA

Point of comparison: TTGAAGTCTTCCAGTGTCTGGT, sensor-assay potency score (higher = more potent) 0.225. Against it:
- ATCATCTTGCCCATCTTCCTGT — lower, -0.431
- TTGACCATCTGTAATCAGCCTT — lower, 0.123
- TAGTCCAGCAGCAGCTCGGCGG — lower, -1.4
- TAGGGTTTTTAGACTGACCTGA — higher, 0.692
- TTCTGGAATGTTATCATCCAGA — lower, -1.05
- TAGCTTTTACCAAAGTTCCTGG — lower, -0.621
- TTGGCAAAATCCTTGAAGCTGC — lower, -0.67
- TTGAGCAGGAGGGTGGATGTGT — lower, -0.276
- TGATCTGGATCACATCTCCTTT — lower, -1.14
- TTTTAGACTGACCTGAAACATT — lower, -1.36
- TGACCATCTGTAATCAGCCTTG — lower, -0.932

Target: SC5DL
Test: as above
Conditions: shRNA

Point of comparison: AAGACTAATAGCTTGTCGGAAG, sensor-assay potency score (higher = more potent) -1. Against it:
- TAAACTTAATCTCTCGACGGAC — higher, -0.573
- TTTCATTAATGCATGATCGAAG — higher, -0.355
- TTGAATGAGCCGCCAATCCTAT — higher, -0.95
- TATATGGTAAGGTAGACTCTGA — higher, -0.406
- TAAAAAAATAGTAATCTGCAAC — higher, -0.802
- TTATTAAGCACAATGATTCTTA — higher, -0.0651
- TTGAAGAATTAACCATTCCTGA — higher, -0.422
- TTTACTATGTATCTTGACTGTA — higher, -0.0112
- TTACTATGTATCTTGACTGTAT — higher, 0.237
- TTAACCAAGATGTACAGACTTA — higher, -0.113
- TATCATTATCATACCAACGTTG — higher, -0.725

Target: SCAF4
Test: as above
Conditions: shRNA

Point of comparison: TTTAATAGCAGCTTTAGTGATG, sensor-assay potency score (higher = more potent) -0.529. Against it:
- TAACTGAGCTGTGATAGCCTGA — higher, -0.339
- TTTCTTGAGATCGAGATCGGGG — lower, -0.563
- TAACATTTTCTGCTACTGGGGC — higher, -0.447
- TTGAGTTGTCTGAAACAGCTGA — higher, 0.384
